According to publication PMC5540273 (PLoS ONE, 2017):

Experiments:
Settings in all cases: concentration: 1 μM, replicates: in singlicate; n = 1
TAK1 = test system: T1, TAK1
T1 construct: gene MAP3K7

TAOK1 = test system: TAOK1
TAOK2 = test system: TAOK2
TAOK3 = test system: TAOK3
TBK1 = test system: TBK1
TEC = test system: TEC
TESK1 = test system: TESK1
TGFBR1 = test system: TGFBR1
TGFBR2 = test system: TGFBR2
TIE1 = test system: TIE1
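Also: KINOMEscan kinase panel screen.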

| Compound | %Inh (TAK1) | %Inh (TAOK1) | %Inh (TAOK2) | %Inh (TAOK3) | %Inh (TBK1) | %Inh (TEC) | %Inh (TESK1) | %Inh (TGFBR1) | %Inh (TGFBR2) | %Inh (TIE1) |
| --- | --- | --- | --- | --- | --- | --- | --- | --- | --- | --- |
| Nc1nccc2scc(-c3ccc4c(c3)CCN4C(=O)Cc3ccccc3)c12 [GSK2576924] | 1% | 2% | 17% | 10% | 2% | 16% | 0% | 7% | 0% | 55% |
| Cc1ccc(Oc2ccc(Nc3ncnc4cc[nH]c34)cc2C)cn1 | 30% | 0% | 0% | 0% | 30% | 6% | 13% | 2% | 0% | 0% |
| COc1cc2ncn(-c3cc(OCc4ccc(S(C)(=O)=O)cc4)c(C(N)=O)s3)c2cc1OC [GW869979] | 0% | 18% | 0% | 0% | 34% | 12% | 0% | 0% | 0% | 0% |
| Nc1ncnc2c1ncn2-c1cccc2ccccc12 [SKF-97184] | 3% | 0% | 9% | 0% | 30% | 0% | 0% | 40% | 11% | 0% |
| COc1cccc(C2=C(Nc3cccc(C(=O)O)c3)C(=O)NC2=O)c1 [SB-390770] | 0% | 0% | 0% | 0% | 12% | 0% | 28% | 1% | 0% | 27% |
| O=C(Nc1ccc2c(c1)OCO2)NC1CCN(c2ccnc(NCc3ccc(F)cc3)n2)CC1 [GSK1379859] | 0% | 0% | 0% | 2% | 2% | 0% | 0% | 0% | 0% | 0% |
| Cc1nn2c(=O)cc(N3CCOCC3)nc2n1Cc1cccc(Cl)c1Cl [GSK2342769] | 0% | 0% | 0% | 0% | 11% | 0% | 10% | 0% | 44% | 12% |
| COc1cc(Nc2ccnc3ccc(C(F)(F)F)cc23)cc(OC)c1OC [GW577382] | 0% | 0% | 0% | 0% | 4% | 0% | 52% | 8% | 9% | 0% |
| C[C@@H]1CC[C@H](C(=O)NC2CCCCC2)CN1c1cc(-c2ccc3c(N)n[nH]c3c2)nc(N)n1 [GSK2291363] | 0% | 0% | 0% | 0% | 30% | 9% | 34% | 16% | 0% | 15% |
| CCC(=O)c1c(-c2ccccc2)c2cc(Cl)ccc2c(=O)n1Cc1cc(C(=O)NC2CC2)n(C)n1 | 3% | 0% | 0% | 0% | 0% | 2% | 23% | 8% | 0% | 6% |
| COc1cc2ncn(-c3cc(OCc4ccncc4Br)c(C(N)=O)s3)c2cc1OC [GW854278] | 0% | 4% | 0% | 0% | 24% | 2% | 26% | 17% | 0% | 31% |
| FC(F)(F)c1ccc(-c2ncn(CCCN3CCOCC3)c2-c2ccncc2)cc1 [SB-217780] | 24% | 0% | 0% | 0% | 3% | 3% | 12% | 2% | 0% | 15% |
| COc1ccc(-c2cc3c(C)nc(N)nc3n([C@H]3CC[C@H](OCCO)CC3)c2=O)cn1 | 19% | 0% | 0% | 0% | 6% | 0% | 6% | 0% | 3% | 0% |
| COc1cc(OC)cc(-c2cc3cnc(N)nc3nc2NC(=O)NC(C)(C)C)c1 | 42% | 0% | 0% | 0% | 0% | 0% | 13% | 0% | 7% | 33% |
| Cc1ccccc1COc1cc(-n2cnc3cc(Cl)ccc32)sc1C(N)=O [GW813349] | 0% | 0% | 3% | 0% | 22% | 0% | 7% | 28% | 0% | 11% |
| COc1cc2nccc(Nc3ccc(OCc4ccc(NC(C)=O)cc4)cc3)c2cc1OC.Cl [GW440135] | 0% | 0% | 0% | 1% | 0% | 0% | 13% | 21% | 5% | 1% |
| CCS(=O)c1ccc(-c2coc3ccc(-c4nnc(C)o4)cc23)cc1 (stereo not drawn) | 21% | 0% | 0% | 0% | 2% | 0% | 0% | 4% | 9% | 0% |
| Cc1cccc(-c2nc(Nc3ccc4c(cnn4C)c3)c3ccccc3n2)n1 [GW876731] | 23% | 12% | 0% | 0% | 0% | 0% | 6% |  | 0% | 0% |

| Compound | %Inh (TAK1) | %Inh (TAOK1) | %Inh (TAOK2) | %Inh (TAOK3) | %Inh (TBK1) | %Inh (TEC) | %Inh (TESK1) | %Inh (TGFBR1) | %Inh (TGFBR2) | %Inh (TIE1) |
| --- | --- | --- | --- | --- | --- | --- | --- | --- | --- | --- |
| CC(C)(C)c1ccc(C(=O)Nc2cn3cc(-c4ccccc4)ccc3n2)cc1 | 0% | 0% | 4% | 0% | 38% | 19% | 8% | 0% | 8% | 0% |
| CCS(=O)(=O)c1ccc(OC)c(Nc2ncc(-c3ccc(F)cc3)o2)c1.Cl [GW591947] | 0% | 0% | 0% | 0% | 3% | 0% | 1% | 0% | 0% | 0% |
| Nc1nc(-c2ccccc2F)c(-c2ccnc3ccccc23)s1 [GW560459] | 0% | 0% | 0% | 0% | 20% | 0% | 12% | 16% | 0% | 0% |
| Cl.c1ccc(Cn2cnc3cc(Nc4ncnc5ccccc45)ccc32)cc1 [GW272142] | 0% | 0% | 0% | 0% | 7% | 11% | 1% | 6% | 0% | 48% |
| CCn1c(-c2ccoc2)nc2cnccc21 [SB-733887] | 91.4% | 0% | 0% | 0% | 12% | 16% | 29% | 0% | 0% | 0% |
| Nc1ncnc2c1ncn2-c1cccc(F)c1 [SKF-97560] | 0% | 19% | 0% | 0% | 23% | 3% | 15% | 12% | 0% | 0% |
| COC(=O)c1c(-c2ccccc2)c2cc(Br)ccc2c(=O)n1Cc1ccc(S(C)(=O)=O)cc1 | 39% | 0% | 0% | 0% | 19% | 25% | 22% | 4% | 0% | 21% |
| Nc1ncnc2c1ncn2-c1ccc(Cl)cc1 [AH2635] | 0% | 0% | 0% | 0% | 15% | 9% | 4% | 0% | 6% | 0% |
| CCc1nc(-c2cccc(C)c2)c(-c2ccncc2)s1 | 0% | 0% | 14% | 0% | 35% | 0% | 0% | 0% | 13% | 0% |
| Cl.NS(=O)(=O)c1cccc(Nc2cc(-c3ccc(F)cc3)n[nH]2)c1 [GW824645] | 0% | 0% | 36% | 13% | 35% | 0% | 6% | 23% | 1% | 0% |
| CN(C)c1cc(-c2ccc3c(N)n[nH]c3c2)nc(N)n1 [GSK2219329] | 0% | 0% | 0% | 0% | 9% | 1% | 76% |  | 0% | 0% |
| CCn1c(-c2nonc2N)nc2ccccc21 [SB-693162/GW549034] | 33% | 0% | 0% | 3% | 34% | 0% | 14% | 53% | 0% | 56% |
| O=C(NCCNc1ccnc(Nc2ccc(F)cc2)n1)Nc1ccc2c(c1)OCO2 [GSK1379882] | 0% | 0% | 0% | 0% | 30% | 4% | 96.3% | 0% | 0% | 0% |
| Nc1n[nH]c2ncc(-c3ccccc3)cc12 [SB-517081] | 0% | 0% | 9% | 2% | 13% | 6% | 37% | 0% | 0% | 18% |
| Nc1nc(N)c2nc(-c3ccccc3)[nH]c2n1 [SKF-12778] | 4% | 16% | 0% | 17% | 16% | 7% | 12% | 0% | 3% | 26% |
| COc1cc2ncn(-c3cc(OCc4ccncc4)c(C(N)=O)s3)c2cc1OC [GSK336313] | 0% | 0% | 0% | 0% | 19% | 6% | 0% | 5% | 0% | 100% |
| CN1C(=O)C(Nc2cc(Cl)c(O)c(Cl)c2)=C(c2ccc(Cl)cc2)C1=O [SB-404321] | 0% | 0% | 0% | 0% | 4% | 0% | 0% | 6% | 0% | 0% |
